# In PubChem BioAssay:
# Calls of active or inactive are those of the source.
# Assay: budding yeast growth changes without added modifier – OD600, strain BY4716, 24 h, basal condition, primary screen (AID 1173)
# Conditions: S. cerevisiae BY4716 growth, OD600, 24 h; higher = more signal, called active from +8 up or from −8 down
row,Structure (SMILES),z-score
1,O=C1c2ccccc2[C@](Cc2ccccc2I)(C(=O)NCCN2CCOCC2)[C@H](c2ccc(CO)cc2)N1Cc1ccccc1,-0.915 (inactive)
2,CN(C)CCCCNC(=O)[C@H]1C[C@H]2C(=O)N3CCC[C@H]3C(=O)N2[C@H]1c1ccc(O)cc1,-0.659 (inactive)
3,C=C(CCCC)C(=O)CC[C@@H](OC(=O)c1ccccc1-c1ccccc1C(=O)O)c1cccc(OCCO)c1,-1.46 (inactive)
4,C=C(C(=O)CC[C@H](OC(=O)c1cccnc1)c1ccc(CO)o1)C(C)C,-1.02 (inactive)
5,COc1ccc(C#Cc2ccc3c(c2)[C@]2(C(=O)N3)[C@H](C(=O)N3CCc4cc(OC)c(OC)cc4C3)[C@H]3C(=O)O[C@H](c4ccccc4)[C@H](c4ccccc4)N3[C@@H]2c2ccc(O)cc2)cc1,0.507 (inactive)
6,[N-]=[N+]=NCc1ccccc1C[C@@]1(C(=O)N2CCCCC2)N=C(c2ccc(OCCCO)cc2)O[C@@H]1c1ccccc1N=[N+]=[N-],0.146 (inactive)
7,C=C[C@@H](COC(C)=O)NS(=O)(=O)c1ccc(Br)cc1,-11.8 (active)
8,CCOC(=O)C[C@H]1[C@H](OC(=O)c2ccc(-c3ccccc3)cc2)[C@@H](NC(=O)c2ccc3ccccc3c2)c2cc(OCCCO)ccc2N1C(=O)c1ccc2ccccc2n1,-0.158 (inactive)
9,CC(C)(C)OC(=O)CC[C@]1(C(=O)NCCN2CCOCC2)N=C(c2ccc(OCCCO)cc2)O[C@H]1c1ccccc1,0.26 (inactive)
10,C=CCOC(=O)[C@@H]1[C@H]2C(=O)O[C@H](c3ccccc3)[C@H](c3ccccc3)N2[C@H](c2ccc(OCCOC(=O)[C@H]3C[C@H]4C(=O)N[C@@H](CC(C)C)C(=O)N4[C@H]3c3ccc(O)cc3)cc2)[C@@]12C(=O)Nc1ccc(I)cc12,1.26 (inactive)
